Assay outcomes deposited in PubChem BioAssay by National Center for Advancing Translational Sciences (NCATS).
LDHA inh: LDHA (human) enzyme inhibition | P00338 | purified LDHA, NADH/diaphorase-resazurin fluorescence; active compounds read low | activity change, % (values are at about 110 or 230 µM) | hit rate 0.15% among 480,000; in the data active = activity change below about -30%; inconclusive = mostly about -25% to -30%
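Enzyme activity of human lactate dehydrogenase 5 (2 nM; 0.06 mM NADH, 0.2 mM pyruvate, 5 min, RT) is measured via a resazurin/diaphorase fluorescence readout of residual NADH.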
DT40 TDP1 CPT: DT40-hTDP1 cell growth loss with CPT; chicken DT40 Tdp1-/-;hTDP1 cells + 20 nM CPT, ATP luminescence, 48 h; Potency, µM (highest dose often 46.2 µM), actives largely listed as inhibitors; hit rate 12% among 420,000; note: nearly all actives have a fitted effect of over 55% in size
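Chicken DT40 Tdp1-/- cells stably complemented with human TDP1 were seeded at 400 cells/well in medium containing 20 nM camptothecin, exposed to pin-transferred compounds, and grown at 37 °C for at least 48 hr. Viability was read as ATP luminescence.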
IL1B secr inh: inflammasome signaling inhibition, IL-1 beta readout; THP-1 LPS/ATP IL-1B secretion, AlphaLISA, 16 h; active compounds read low; activity change, % at 57.5 µM; hit rate 4.7% among 360,000; in the data active = activity change below about -50%; inconclusive = mostly about -30% to -49%
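THP-1 cells pretreated 1 hr with compounds (up to 57.5 uM final), then stimulated with LPS (250 ng/mL final) plus ATP (1.25 mM final); secreted IL-1B measured by AlphaLISA after 16 hr, decreased signal indicating inhibition.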
DT40 TDP1 no CPT: qHTS for Inhibitors of human tyrosyl-DNA phosphodiesterase 1 (TDP1): qHTS in cells in absence of CPT. Potency, µM (top dose mostly 46.2 µM), hits mostly inhibitors. hit rate 15% among 420,000. DT40 Tdp1-/- hTDP1 cells, no CPT, ATP luminescence, 48 h; note: nearly all actives have a fitted effect of over 55% in size
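Camptothecin absent (DMSO only). Human TDP1-complemented DT40 knockout cells, 400 cells/well, 37 °C for minimum 48 hr; ATP measured via CellTiter-Glo, 30 min dark incubation, luminescence.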
VP16 counter: counter-screen for ROR gamma inhibitors: Gal4-VP16 reporter; Potency, µM (top dose mostly 53.6 µM), actives largely listed as inhibitors; hit rate 3.5% among 310,000; Drosophila S2 Gal4-VP16 UAS-luciferase, luminescence, 20 h;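 note: Gal4-VP16 expression switched on by copper sulfate through the metallothionein promoter; nearly all actives have a fitted effect of over 50% in size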
RORg inh: blocks mouse ROR gamma transcriptional activity | hit rate 5.4% among 310,000 | Drosophila S2 Gal4-RORgamma UAS-luciferase reporter, 20 h | P51450 | AID 2551 | Potency, µM (highest dose often 53.6 µM), usual class: inhibitors; note: nearly all actives have a fitted effect of over 60% in size
Target sequence (P51450 whole entry, looked up, the tested form may be a part): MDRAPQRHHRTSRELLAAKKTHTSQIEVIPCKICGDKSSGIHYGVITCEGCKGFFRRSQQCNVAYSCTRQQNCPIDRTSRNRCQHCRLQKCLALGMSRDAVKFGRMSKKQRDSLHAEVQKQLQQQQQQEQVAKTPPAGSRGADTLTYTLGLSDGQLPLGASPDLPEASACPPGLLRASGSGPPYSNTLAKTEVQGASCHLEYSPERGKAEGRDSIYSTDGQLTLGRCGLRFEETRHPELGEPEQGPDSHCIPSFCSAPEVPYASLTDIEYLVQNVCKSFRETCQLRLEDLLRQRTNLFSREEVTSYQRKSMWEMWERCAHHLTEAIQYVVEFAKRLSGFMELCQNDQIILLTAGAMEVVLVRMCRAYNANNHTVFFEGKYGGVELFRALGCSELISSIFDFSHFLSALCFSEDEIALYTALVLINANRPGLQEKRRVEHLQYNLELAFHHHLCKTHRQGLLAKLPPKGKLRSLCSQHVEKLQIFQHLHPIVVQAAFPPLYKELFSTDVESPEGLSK
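Stably transfected Drosophila Schneider cells are the test system, with ROR gamma fused to Gal4 and luciferase under UAS control; luminescence is read after 20 hr of 700 uM copper sulfate induction at ambient temperature.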
A number is an active result; 0 = inactive; ? = inconclusive; - = no result given; [ ] = another dose, or the depositor's remark. Compounds with a hit are over-represented: about 18% of the library has one in this group of screens. Unless noted, calls come from the whole dose curve; as a rule, active = well fitted curve in the direction sought with a large enough effect; inconclusive = small, poorly fitted or top-dose-only effect, or another doubt; inactive = no such curve, though single readings can be large; an effect the other way counts as inactive or inconclusive.

SMILES	LDHA inh	DT40 TDP1 CPT	IL1B secr inh	DT40 TDP1 no CPT	VP16 counter	RORg inh
C=CCC[C@H](Cc1ccc(F)cc1)C(=O)OC[C@H](Cc1c[nH]c2ccccc12)NC(=O)[C@@H](CC=C)CC(=O)N[C@H](CO)Cc1ccccc1	0	?	?	0	-	-
O=C(O)c1ccc(COc2cc(Cl)ccc2Cl)s1	0	-	-	-	-	-
COc1ccc(CCC(=O)NCc2ccc3c(c2)CCN3C(=O)c2ccc(C)cc2)cc1	0	?	-	20.6µM	-	-
Cc1cc(C)c(S(=O)(=O)N2CCN(c3ccc([N+](=O)[O-])c(-n4nc(C)cc4C)c3)CC2)c(C)c1	0	26µM	0	21µM	0	0
Cc1cccc(N(C)C(=O)c2cc3cc4ccc(C)cc4nc3o2)c1	0	12µM	0	18µM	0[0.365 µM]	0
COc1ccc(S(=O)(=O)N(CC(=O)Nc2ccc(S(=O)(=O)N3CCOCC3)cc2)Cc2ccc(F)cc2)cc1	0	20.6µM	0	14.6µM	0	0
CCOc1cccc(C(=O)Nc2ccncc2)c1	0	23.1µM	0	?	0	?
O=S(=O)(Nc1ccc(S(=O)(=O)N2CCOCC2)cc1)c1ccccc1	0	0	0	0	0	0
O=C(CSc1nnc(-c2cnccn2)n1Cc1ccco1)c1ccc(Cl)cc1	0	23µM	0	?	?	10µM
COc1ccc(NC(=O)c2cc3c(Cl)nc4ccccc4c3s2)cc1OC	0	?	0	21µM	?	?
CCCCCCCCCC(=O)N[C@@H]1c2cc(OC)c(OC)cc2C[C@H]1O	0	?	0	16µM	-	-
CN(C)C(=O)CCC(=O)N1CCCC(C(=O)c2ccc(C(F)(F)F)cc2)C1 (stereo unspecified)	0	?	0	26µM	0	0
CCCC(=O)Nc1nnc(SCC)s1	0	0	0	0	0	?
Cc1nc(SCC(=O)Nc2ccccc2)oc1C	0	-	-	-	-	-
CC(=O)c1ccc(N2CCN(C(=O)CCc3ncc(-c4c(F)cccc4F)o3)CC2)c(F)c1	0	-	-	-	-	-
Cc1ccc(NC2Sc3ccccc3NC2=O)cc1 (stereo unspecified)	0	?	0	?	?	11µM
O=C(NC(=O)N1CCN(c2cccc(Cl)c2)CC1)c1ccc(Cl)cc1	0	?	0	?	?	16µM
COc1cc(C(=O)Nc2sc3ccccc3c(=O)c2-c2ccc3c(c2)OCO3)cc(OC)c1OC	0	-	-	-	-	-
Cc1ccccc1Nc1cc(=O)oc2ccccc12	0	11.6µM	0	20.6µM	0	0
Cc1cc(NC(=O)CN2CCCCC2)no1	-32.1	0	0	0	0	0
CN1N/C(=C\c2ccccc2)N=C2C(=O)N(C)C(=O)N=C21	0	1.41µM	-	?	-	-
Cn1c(=O)c2c(nc(CN3CCc4ccccc4C3)n2Cc2ccccc2F)n(C)c1=O	0	8.2µM	-62.6	6.51µM	0	0
CCOc1ccc(NC(=O)CCC(=O)N2CCSc3ccccc32)cc1	0	16.4µM	0	16.4µM	0	0
CCOC(=O)c1ccc(N2C(=O)c3n[nH]c(-c4cccs4)c3C2c2ccc(C)cc2)cc1 (stereo unspecified)	0	0	-	0	-	-
COc1ccc(-c2c3c(nc4sc(C(=O)Nc5ccc(F)cc5)c(N)c24)CC(C)(C)CC3=O)cc1	0	?	-	14.6µM	-	-
SMILES	LDHA inh	DT40 TDP1 CPT	IL1B secr inh	DT40 TDP1 no CPT	VP16 counter	RORg inh
COc1ccc(-c2cccc(-c3cc(=O)oc4cc(OC)c(OC)c(OC)c34)c2)cc1	0	?	0	?	0	0
S=C(NCCc1c[nH]c2ccccc12)Nc1ccc(Br)cc1	0	-	-	-	-	-
COc1cccc(OC)c1OCCCCN1CCC(Cc2ccccc2)CC1	0	?	-77	18µM	0	0
Cc1ccc(S(=O)(=O)NNC(=O)c2ccc(F)cc2)cc1	0	0	0	0	0	0
Cc1ccc(C)c(N2CCN(C(=O)CCc3nc(-c4ccc(Cl)cc4)no3)CC2)c1	0	0	0	0	-	-
O=C(Nc1nccs1)c1cc(-c2ccc(F)cc2)nc2ccccc12	0	-	-	-	-	-
Cc1ccc(C(=O)Nc2nc(-c3ccc4c(c3)OCCO4)cs2)o1	0	?	0	?	-	-
Cn1c(-c2cccc([N+](=O)[O-])c2)cnc1NCc1cccc([N+](=O)[O-])c1	0	?	0	?	0	0
COC(=O)c1ccc(NC(=S)NC(=O)C2CCC2)cc1	0	0	0	0	?	11.2µM
O=C(NNc1nc2ccccc2o1)c1ccccc1	0	0	0	0	?	?
Cc1nc(-n2nc(C)c(Cl)c2C)sc1C(=O)N1CCCCC1	0	-	-	-	-	-
COC(=O)c1[nH]c(C)c(/C(O)=C2\C(=O)C(=O)N(CCCn3ccnc3)C2c2cccc(OC)c2)c1C (stereo unspecified)	-40	-	-	-	-	-
CN(CC(=O)Nc1c(Cl)cccc1Cl)C(=O)CCC1CCCC1	0	0	0	0	11µM	0
Cc1cc(NC(=O)CSc2nc(-c3ccc(Cl)cc3)cs2)no1	0	0	0	0	0	0
O=C(NCc1cc([N+](=O)[O-])ccc1O)c1cc(-c2ccncc2)nc2ccccc12	0	0	0	?	8.91µM	14.1µM
CCCc1nc2c3ccccc3ccn2c1Cc1ccc(OC)cc1C	0	18µM	0	?	-	-
COc1ccc(C(=O)NCCNc2nc3cc(C)cc(C)c3cc2C#N)c(OC)c1	0	?	0	?	-	-
COc1ccc(C(=O)N(CCCN(C)C)c2nc3ccc(Cl)cc3s2)cc1OC	0	-	-	-	-	-
O=C(CSc1nc2ccccc2c(=O)n1CCCN1CCOCC1)Nc1ccc(F)c(Cl)c1	0	?	?	?	-	-
CC(=O)N1CCN(C(C(=O)O)c2c[nH]c3ccc(NC(=O)C(C)C)cc23)CC1 (stereo unspecified)	0	-	-	-	-	-
COc1cc(C#Cc2c(-c3cncn3C)n(C)c3ccc(-c4ccc(CN5CCOCC5)cc4)cc23)cc(OC)c1	0	5.8µM	0	8.2µM	-	-
C/C(=C\c1cccc2c1sc1ccccc12)C1Nc2cccc3cccc(c23)N1	0	-	-	-	-	-
CC(c1ccccc1)N(C)CC(=O)NC1(C#N)CCCC1 (stereo unspecified)	0	-	-	-	-	-
COc1ccccc1-c1noc(Cn2nc(C)c(S(=O)(=O)N3CCc4ccccc43)c2C)n1	0	-	-	-	-	-
Cc1ccc(NC(=O)CNCc2ccc(Cl)cc2Cl)cc1S(=O)(=O)N(C)C	0	?	0	18µM	0	0
CCNC(=S)NNC(=O)c1csc(CC)c1	0	0	0	0	0	4.47µM
Cc1noc(C)c1S(=O)(=O)N1CCCC(C(=O)NCCC2=CCCCC2)C1 (stereo unspecified)	0	?	0	16µM	0	0
CN(C)S(=O)(=O)c1cccc(C(=O)Nc2cc(Cl)cc(Cl)c2)c1	0	?	?	18µM	?	0
Cc1ccccc1C(=O)NCCc1c[nH]c2ccc(Cl)cc12	0	-	-	-	-	-
